From PubChem BioAssay (Tox21) come the findings set out here.

Values joined by “and” are separate entries in the source; they are usually repeats but may differ in a detail not shown here. Equal entries are not always repeated. Inconclusive results are not listed. A call without a number means that no potency is given here. Active and inactive are the calls of the source. Calls follow the shape of the dose curve; as a rule, active = well fitted inhibition curve with a large enough effect in the repeat runs; inconclusive = weak or mixed curves; inactive = no such curve, though single readings can be large or run the other way.
Potency is read from the fitted curve at half-maximal effect.

The nature of the assay: qHTS assay to identify small molecule antagonists of the thyroid receptor (TR) signaling pathway (AID 743065). Also: nearly all actives have a fitted effect of over 55% in size. Particulars: GH3.TRE-Luc, T3-stimulated luciferase inhibition, 23.5 h; series mostly up to 70.3 µM. From the text:
U.S. Tox21 Program National Center for Advancing Translational Sciences [NCATS] NIH Chemical Genomics Center [NCGC] U.S. Environmental Protection Agency [EPA] National Institutes of Environmental Health Sciences [NIEHS] National Toxicology Program [NTP] U.S. Food and Drug Administration [FDA] Tox21 Assay Overview: Thyroid receptor (TR), a nuclear hormone receptor, plays an important role in development, proliferation, differentiation, metabolism, brain function, and cardiovascular system. […] To profile the Tox21 10K compound library in TR signaling, a cell-based GH3-TRE-Luc assay (GH3.TRE-Luc cell line, developed by the laboratory of Dr. Albertinka J. Murk, Wageningen University) was used to measure the inhibition of TR. GH3 (rat pituitary tumor) cells stably expressing a TR activity sensor consisting of two TR response elements and a luciferase reporter gene.
Tox21 Assay Protocol Summary: GH3.TRE-Luc cells were dispensed at 1500 cells/4 uL/well into 1536-well white solid bottom plates using a Multidrop Combi dispenser (Thermo Fisher Scientific Inc., Waltham, MA). After the assay plates were incubated at 37 C for 4 hours, 23 nL of library compound or DMSO controls was transferred to the assay plates by a pintool station (Kalypsys, San Diego, CA), followed by addition of 1 ul of T3 (1 nM, final concentration in the wells) to stimulate TR transactivation. The assay plates were incubated at 37 C for 23.5 h, and then 1 uL of CellTiter-Fluor reagent (Promega, Madision, WI) of measuring cytotoxicity was added to each well using a Bioraptr Flying Reagent Dispenser (FRD) workstation (Beckman Coulter, Indianapolis, IN, USA). The plates were incubated at 37 C and 5% CO2 for additional 30 min, and fluorescence intensity was measured by a ViewLux plate reader (PerkinElmer, Shelton, CT). For measuring luciferase reporter gene activity, 4 uL of ONE-Glo Luciferase Assay reagent (Promega) was added to each well using a Bioraptr FRD (Beckman Coulter), followed by 30 min incubation at room temperature. The luminescence intensity of plates was recorded by a ViewLux plate reader (PerkinElmer, Shelton, CT).
A general note: In qHTS, concentration-response curves come from the screen itself.
As to `CCCCOC(=O)CC`, the Potency result was “inactive”.

For the compound `O=C(/C=C/c1ccccc1)OC/C=C/c1ccccc1`, the Potency entry is “inactive”.

For `NC[C@H]1O[C@H](O[C@H]2[C@H](O[C@@H]3O[C@H](CO)[C@@H](O)[C@H]3O)C(O)[C@H](N)C[C@@H]2N)[C@H](N)[C@@H](O)[C@@H]1O` (stereo not given in full), the Potency entry is “inactive”.

Regarding `OCCN1CCN(CCCN2c3ccccc3Sc3ccc(C(F)(F)F)cc32)CC1`, the Potency was 6.68 µM (active).

In the case of `O=S(=O)(O)c1ccccc1/C=C/c1ccc(-c2ccc(/C=C/c3ccccc3S(=O)(=O)O)cc2)cc1`, the Potency entry is “inactive”.

Consider `CCc1oc2ccccc2c1C(=O)c1cc(I)c(O)c(I)c1`, for which the Potency was 21.1 µM (active).

For `CC(C(=O)O)c1ccc2c(c1)[nH]c1ccc(Cl)cc12` (stereo not given), the Potency result is “inactive”.

Turning to `Nc1ccc(C(=O)O)c(O)c1`, the Potency result is “inactive”.

Consider `CN(C)C(=O)COC(=O)Cc1ccc(OC(=O)c2ccc(N=C(N)N)cc2)cc1`, for which the Potency entry is “inactive”.

As for `CCN(CCN)c1cccc(C)c1`, the Potency result was “inactive”.

For the compound `CC1=Nc2ccccc2C1(C)C`, the Potency entry was “inactive”.

Consider `O=C(/C=C/c1ccc(O)c(O)c1)O[C@@H](C(=O)O)[C@@H](OC(=O)/C=C/c1ccc(O)c(O)c1)C(=O)O`, for which the Potency entry was “inactive”.

With `CC(=O)Oc1cc2c(s1)CCN(C(C(=O)C1CC1)c1ccccc1F)C2` (stereo not given), the Potency entry is “inactive”.

Take `O=C1C(c2[nH]c3ccc(S(=O)(=O)O)cc3c2O)=Nc2ccc(S(=O)(=O)O)cc21`: the Potency entry is “inactive”.

Regarding `[Cl][Pt-2]([Cl])([Cl])[Cl]`, the Potency result was “inactive”.

On to `CCOC(=O)c1ccc(C2CCC(NC[C@H](O)COc3ccc(O)c(NS(C)(=O)=O)c3)CC2)cc1` (stereo not given in full), for which the Potency is 28.3 µM (active).

With `FC(F)(F)c1cccc(Cl)c1`, the Potency entry was “inactive”.

`CC(C)OC(=O)C(O)(CC(=O)O)CC(=O)O`: the Potency entry is “inactive”.

Regarding `C#C[C@]1(OC(C)=O)CC[C@H]2[C@@H]3CCC4=C/C(=N/O)CC[C@@H]4[C@H]3CC[C@@]21CC`, the Potency is 21.1 µM (active).

In the case of `OC1CCCc2ccccc21` (stereo not given), the Potency entry is “inactive”.

As to `Cc1c(C)c2c(c(C)c1OC(=O)c1cccnc1)CC[C@@](C)(CCC[C@H](C)CCC[C@H](C)CCCC(C)C)O2`, the Potency result was “inactive”.

For the compound `O=C1c2ccccc2C(=O)N1SC1CCCCC1`, the Potency is 24.3 µM (active) and 15.4 µM (active).

Consider `O=C(O)O`, for which the activity, negative = inhibition is -9.25% [at 8.44 µM] (inactive).

`Cc1ccc(O)c(O)c1`: the Potency is 26.5 µM (active).

Consider `CCCCCCCC/C=C\CCCCCCCCN`, for which the Potency entry was “inactive”.

In the case of `CN1CCN2c3ccccc3Cc3ccccc3C2C1` (stereo not given), the Potency is 23.7 µM (active).

For the compound `c1cnccn1`, the Potency entry is “inactive”.

For `CCCCCCCC`, the Potency result is “inactive”.

For the compound `O=c1[nH]c2ccccc2n1CCCN1CCN(C(c2ccccc2)c2ccccc2)CC1`, the Potency was 23.7 µM (active).

With `C=Cc1ccccc1C=C`, the Potency entry was “inactive”.

For `CCN1C(=O)c2ccccc2C1Nc1ccc(OCCN2CCCCC2)cc1` (stereo not given), the Potency entry is “inactive”.

For `CCCCNS(=O)(=O)c1ccc(C)cc1`, the Potency result was “inactive”.

Consider `Cc1ccc(C(C)C)cc2c(C)ccc1-2`, for which the Potency result is “inactive”.

Turning to `CC[N+](CC)(CC)CCOC(=O)C(C1CCCC1)C1CCCC1`, the Potency entry was “inactive”.

On to `COc1cc(/C=C/c2ccccc2)oc(=O)c1`, for which the Potency result was “inactive”.

As to `CCCC1CCC(=O)CC1`, the Potency result is “inactive”.

As for `Cc1cc(C(C#N)c2ccc(Cl)cc2)c(Cl)cc1NC(=O)c1cc(I)cc(I)c1O` (stereo not given), the Potency is 26.6 µM (active).

Consider `O=C1OC2(c3ccc(O)cc3Oc3cc(O)ccc32)c2ccc(N=C=S)cc21`, for which the Potency result was “inactive”.

As for `Cc1ccc(-c2ccccc2)cc1`, the Potency result was “inactive”.

`C[Si](Cl)(c1ccccc1)c1ccccc1`: the Potency result is “inactive”.
